# L major viab = Leishmania major promastigote growth inhibition, primary screen | 200,000 compounds, 9% hits | inhibition, % at 10 µM | AID 1063, 2008 | Leishmania major promastigotes, resazurin fluorescence viability; in the data active means inhibition above about 50%;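 further: promastigotes grown with compound for 44 hours at 28 °C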
# Arbovirus inh = antivirals against arbovirus infection, primary screen, cell-based, full library, 10K replicate subset | inhibition, % at 10 µM | 200,000 compounds, 0.37% hits | AID 1251, 2008 | arbovirus infection cell-based antiviral screen; in the data active means inhibition above about 30%
# WT yeast gro inh = growth inhibition of WT strain, primary screen, mitochondrial fusion inhibitor project, WT and mutant strains, chemical genetic. 190,000 compounds, 2.1% hits. inhibition, % at 10 µM. AID 1362, 2008. mitochondrial fusion phenotypic screen; in the data active means inhibition above about 58%; tested in S. cerevisiae
# CHOP inh = inhibitors of CHOP promoter induction, primary screen, cell-based, unfolded protein response, luciferase reporter; CHO-K1 CHOP-promoter luciferase, tunicamycin-induced, 15-18 h; inhibition, % at 10 µM; 220,000 compounds, 3.8% hits; AID 2732, 2010;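 active means compounds that reduced the stress-induced luciferase reporter signal by more than about 70% of percent inhibition, limit read from the data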;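 further: 0% = tunicamycin plus vehicle and 100% = wells without tunicamycin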
# CHOP inh conf = retest of CHOP induction inhibitors, confirmation, cell-based; shares compounds with CHOP inh; CHO-CHOP promoter luciferase reporter, tunicamycin-induced, luminescence; 2,100 compounds, 45% hits; inhibition, % at 10 µM; AID 504437, 2011;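 active means mean of three repeat readings of reporter signal inhibition above a set limit, cut at about 70% in these data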;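 further: 0% = tunicamycin plus vehicle and 100% = wells lacking tunicamycin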
# The depositor's hits bear a star; · = no result shown. An excerpt weighted towards active compounds, which were near 12% of everything screened.
SMILES,L major viab,Arbovirus inh,WT yeast gro inh,CHOP inh,CHOP inh conf
C=CCc1cccc(/C=N/NC(=O)CCC(=O)Nc2ccc(C)cc2)c1O,-1.5,-32.4,-8.2,98.1*,69.3
O=C(CCc1c[nH]c2ccccc12)N1CCN(c2ccc(O)cc2)CC1,14.7,-24.4,23.3,30.8,·
CCCCc1c(C)nn(-c2nnc3c4ccccc4n(CC)c3n2)c1C,36.8,-8.4,68.0*,104.5*,99.2*
Cc1cc2c(cc1C)CSC(c1c(O)ccc3ccccc13)SC2,35.6,-45.7,96.7*,111.8*,115.9*
CC(C)c1ccc(O)c(NC(=S)NC(=O)CCc2ccccc2)c1,-5.6,-11.6,21.9,106.3*,110.1*
Cc1cc2cc(C)c(NCCNC(=O)c3cccs3)nc2cc1C,10.0,13.7,16.4,36.5,·
CCCn1c(=N)n(CC(O)c2ccc(C)cc2)c2ccccc21 (centres undefined),·,·,·,-1.3,·
C=CCn1c(SCC(=O)c2[nH]c(C)c(C(=O)OCC)c2C)nc2scc(-c3ccc(OC)c(OC)c3)c2c1=O,-2.4,-38.8,-18.7,105.6*,50.2
Cc1cc(C)n(S(=O)(=O)c2ccc(C)c(C)c2C)n1,31.1,-0.7,-2.1,19.4,·
Cc1cc(NC(=O)c2c(F)cccc2F)n(-c2nc3ccccc3[nH]2)n1,23.3,-18.9,5.5,99.6*,-6.3
CC(C)(CNC(=O)COc1ccccc1Cc1ccccc1)N1CCOCC1,10.3,-7.6,7.2,3.8,·
Fc1ccc(Nc2nc(NCc3ccco3)c3ccccc3n2)cc1,·,·,·,97.4*,73.1*
COC(=O)c1cc(OC)c(OC)cc1NC(=O)c1cc(C)on1,0.7,·,·,·,·
Cc1cc(C)c(O)c(-c2n[nH]c3c2C(c2cccc(O)c2)N(Cc2ccco2)C3=O)c1 (centres undefined),·,·,·,13.6,·
Cc1[nH]c2ccccc2c1C(=O)COC(=O)C1CC(=O)N(Cc2ccccc2)C1 (centres undefined),-1.9,-2.1,-5.9,5.8,·
O=c1c(Cl)c(N2CCN(c3ccccc3)CC2)cnn1C12CC3CC(CC(C3)C1)C2,3.8,-2.8,5.2,-8.5,·
Cc1ccc(N2CC(=O)Nc3c(oc4nc(-c5ccccc5)cc(C)c34)C2=O)cc1,·,·,·,97.2*,-68.8
O=C(N/N=C/c1ccc(Br)s1)Nc1ccccc1,0.4,-1.6,13.3,97.4*,59.2
CCCOC(=O)c1ccc(Oc2c(-c3ccc(OCC)cc3O)n[nH]c2C)cc1,13.1,-43.8,36.8,113.5*,118.5*
CC1(C)CC(=O)c2cc(NC(=O)c3ccc(F)cc3)c(=O)oc2C1,-1.0,2.6,-13.9,-4.9,·
CCOC(=O)C1CCCN(c2cc(=O)n(Cc3ccc(F)cc3)c(=O)[nH]2)C1 (centres undefined),-0.1,9.6,-13.2,31.5,·
Cc1ccc(C(=C2C3C=CC2C2C(=O)NC(=O)C32)c2ccc(C)cc2)cc1 (centres undefined),11.7,-44.0,82.8*,107.9*,14.0
FC(F)(F)c1cc(-c2cccs2)nc(N2CCOCC2)n1,-3.7,7.5,3.6,100.1*,26.0
COc1ccc(OCC(O)CN2CCN(c3ccccc3)CC2)cc1 (centres undefined),20.8,2.5,12.7,-9.5,·
CCOc1cc(NC(=S)NCCCN2CCOCC2)c(OCC)cc1NC(=O)c1ccc(OC)cc1,4.1,-0.8,1.0,16.2,·
SMILES,L major viab,Arbovirus inh,WT yeast gro inh,CHOP inh,CHOP inh conf
Cc1nc2ccccn2c1C(=O)N=Nc1c(O)n(CCC(C)C)c2ccccc12,66.9*,-33.5,12.7,101.5*,105.0*
COc1cc(OC)nc(/N=C/NO)n1,·,·,·,-2.6,·
O=C(O)C(Cc1c[nH]c2ccccc12)N1C(=O)C2C3c4ccccc4C(c4ccccc43)C2C1=O (centres undefined),4.9,19.4,-9.2,-12.0,·
Cc1ccc2nc(/C(C#N)=C\c3ccc(Oc4ccc([N+](=O)[O-])cn4)cc3)[nH]c2c1,98.6*,9.9,2.3,96.9*,37.0
O=[N+]([O-])c1cc(-n2cnnn2)ccc1N1CCC(Cc2ccccc2)CC1,8.2,-3.1,52.0,103.5*,39.3
Cc1cccc(NC(=O)/C(=C\c2ccc([N+](=O)[O-])o2)NC(=O)c2ccc(Cl)cc2)c1,-0.1,-2.7,1.9,101.1*,9.5
O=S(=O)(c1ccc(F)cc1)N1CCC(N2CCCC2)CC1,43.5,-3.7,-7.5,-15.6,·
O=Cc1ccc(Sc2nnc(-c3ccccc3)o2)c([N+](=O)[O-])c1,4.9,-23.9,-1.9,96.7*,-27.5

# From PubChem
